Measurements taken from PubChem BioAssay (NCI).
The panel holds about 83,000 compounds, 20% with a hit somewhere; the sample as a whole holds those more often.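 A percent growth of 40 corresponds to 60% growth inhibition; 0 means no net growth; -100 means all cells died. Active threshold: below 10.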 Unmarked numbers belong to inactive results. The source made the active and inactive calls.

Test system: SF-295 CNS
Test: NCI-60 one-dose screen, 48 h (100 = growth as untreated, 0 = no growth, -100 = all killed)
Details: 10 µM

Compound	growth
COc1cc(-c2cc(/C=C3\C(=O)Nc4cc(Cl)ccc43)[nH]n2)cc(OC)c1OC	32.6%
CCCCCCc1cc(N=Nc2ccc(S(=O)(=O)Nc3cc(C)nc(C)n3)cc2)c(O)cc1O	98.7%
N#CC1=C(Nc2ccccc2Cl)SC(c2ccccc2O)NC1=O (stereo not drawn)	113%
COc1cc(-c2nc(Nc3nc4ccccc4s3)[nH]c(=O)c2C#N)cc(OC)c1O	116%
CCCCCCCCCCCCCCCCCCOCC(COCCOCC[N+]1(CCCCCC(=O)[O-])CCCC1)Oc1ncccn1 (stereo not drawn)	26.9%
COc1ccc(C2=NN(C(=O)c3ccc(S(C)(=O)=O)cc3)C(c3ccc(OC)c(OC)c3)C2)c(OC)c1 (stereo not drawn)	98.7%
COc1ccccc1CNCCCN1C(=O)c2ccc3c4c(ccc(c24)C1=O)C(=O)N(CCCN)C3=O	-2.42% (active)
Nc1nc(N)c(NC(=O)CNc2ccc(C(=O)O)cc2)c(N)n1	99.2%
c1ccc(CP(Cc2ccccc2)c2ccccc2)cc1	82.4%
COC(=O)C1(C)Cc2cc(OC(C)=O)c(OC(C)=O)cc2N1 (stereo not drawn)	121%
CC(=O)OCc1cc(-c2nc3ccccc3[nH]c2=O)nn1-c1ccc(Cl)cc1	96.5%
CC(=O)c1nc2ccccc2n1CCN1CCN(C)CC1	153%
COc1ccc(-c2nn(-c3cccc(NC(=O)Nc4ccc(Cl)c(C(F)(F)F)c4)c3)cc2-c2ccncc2)cc1Cl	-2.09% (active)
COc1cc(C(=O)/C=C/c2cc(-c3cc(OC)c(OC)c(OC)c3)n[nH]2)cc(OC)c1OC	135%
Cc1cccc(NC2=C(C#N)C(=O)NC3(CCCC3)S2)c1	108%
O=C1/C(=C\c2ccc(F)cc2)CN(C(=O)c2ccccc2)C/C1=C\c1ccc(F)cc1	-3.21% (active)
COc1cc(-c2cc(/C=C3\C(=O)Nc4ccccc43)[nH]n2)cc(OC)c1OC	70.6%
COc1cc(/C=C\c2cc(OC)c(OC)c(OC)c2)cc(NS(=O)(=O)c2ccc(Cl)cc2)c1OC	10.9%
S=C1SCC(c2ccccc2)S1 (stereo not drawn)	117%
CCN(CC)Cc1cc(Nc2ccnc3cc(Cl)ccc23)ccc1OC	91%

Compound	growth
COC(=O)C(C(C[N+](=O)[O-])c1ccccc1)=P(c1ccccc1)(c1ccccc1)c1ccccc1 (stereo not drawn)	91.6%
O=S(=O)(NCCCNc1nccc(-c2c(-c3ccc(F)cc3)nc3sccn23)n1)c1ccc2ccccc2c1	43.7%
CC(=O)N1N=C(c2ccc(Cl)cc2)CC1c1sc(Cl)nc1Cl (stereo not drawn)	80.3%
O=c1[nH]c2ccc(Cl)cc2c2ccccc12	97.9%
COc1ccc(NC2=NC(C)(CO)CS2)cc1 (stereo not drawn)	109%
N#Cc1ncc(Br)c(NC2CCCCCC2)n1	93.4%
O=C(Nc1cccc(-n2cc(-c3ccncc3)c(-c3cc(O)cc(Cl)c3)n2)c1)Nc1ccc(Cl)c(C(F)(F)F)c1	14.3%
Nc1ncn(C2OC(CO)C(O)C2O)c(=O)n1 (stereo not drawn)	15.4%
O=C(Nc1nc(-c2ccccc2Cl)cs1)c1cc(-c2ccc(Cl)cc2)nc2ccc(Cl)cc12	89.4%
Nc1c(C(=O)Nc2cccc(F)c2)sc2nc3c(cc12)C(=O)CCC3	7.23% (active)
COc1ccc(-c2cc(/C=C3\C(=O)Nc4ccc(Cl)cc43)[nH]n2)cc1OC	99.6%
O=C1CC[C@@H]2CCCC[C@@H]2C1	110%
COc1ccc2c(c1)O/C(=C\c1ccc([N+](=O)[O-])s1)C2=O	69%
Nc1nc(N)c2c(ccc3nccc32)[nH]1	34.4%
Nc1cc2c(cc1Cl)-c1ccc([N+](=O)[O-])cc1/C2=N\O	74.8%
COc1cc(-c2cc(/C=C/C(=O)c3ccc4c(c3)OCO4)[nH]n2)cc(OC)c1OC	19.5%
COc1ccc(Cl)cc1C(=O)Nc1nc2ccc(Cl)cc2s1	170%
Cc1cc2c(C)c3cc(C)c(N)cc3nc2cc1N	39.5%
O=c1oc2cc(OS(=O)(=O)c3ccccc3)ccc2c2c1CCCCC2	59.8%

Test system: SF-539 CNS
Test: as above
Details: 10 µM

Compound	growth
COc1cc(-c2cc(/C=C3\C(=O)Nc4cc(Cl)ccc43)[nH]n2)cc(OC)c1OC	48.9%
CCCCCCc1cc(N=Nc2ccc(S(=O)(=O)Nc3cc(C)nc(C)n3)cc2)c(O)cc1O	97.1%
N#CC1=C(Nc2ccccc2Cl)SC(c2ccccc2O)NC1=O (stereo not drawn)	99.6%
COc1cc(-c2nc(Nc3nc4ccccc4s3)[nH]c(=O)c2C#N)cc(OC)c1O	108%
CCCCCCCCCCCCCCCCCCOCC(COCCOCC[N+]1(CCCCCC(=O)[O-])CCCC1)Oc1ncccn1 (stereo not drawn)	36.8%
COc1ccc(C2=NN(C(=O)c3ccc(S(C)(=O)=O)cc3)C(c3ccc(OC)c(OC)c3)C2)c(OC)c1 (stereo not drawn)	102%
COc1ccccc1CNCCCN1C(=O)c2ccc3c4c(ccc(c24)C1=O)C(=O)N(CCCN)C3=O	-87.3% (active)
Nc1nc(N)c(NC(=O)CNc2ccc(C(=O)O)cc2)c(N)n1	101%
c1ccc(CP(Cc2ccccc2)c2ccccc2)cc1	110%
COC(=O)C1(C)Cc2cc(OC(C)=O)c(OC(C)=O)cc2N1 (stereo not drawn)	91.3%
CC(=O)OCc1cc(-c2nc3ccccc3[nH]c2=O)nn1-c1ccc(Cl)cc1	90.2%
CC(=O)c1nc2ccccc2n1CCN1CCN(C)CC1	35.3%
COc1ccc(-c2nn(-c3cccc(NC(=O)Nc4ccc(Cl)c(C(F)(F)F)c4)c3)cc2-c2ccncc2)cc1Cl	-7.12% (active)
COc1cc(C(=O)/C=C/c2cc(-c3cc(OC)c(OC)c(OC)c3)n[nH]2)cc(OC)c1OC	-56.2% (active)
Cc1cccc(NC2=C(C#N)C(=O)NC3(CCCC3)S2)c1	91.5%
O=C1/C(=C\c2ccc(F)cc2)CN(C(=O)c2ccccc2)C/C1=C\c1ccc(F)cc1	69.2%
COc1cc(-c2cc(/C=C3\C(=O)Nc4ccccc43)[nH]n2)cc(OC)c1OC	67.8%
COc1cc(/C=C\c2cc(OC)c(OC)c(OC)c2)cc(NS(=O)(=O)c2ccc(Cl)cc2)c1OC	-23.9% (active)
S=C1SCC(c2ccccc2)S1 (stereo not drawn)	95.7%
CCN(CC)Cc1cc(Nc2ccnc3cc(Cl)ccc23)ccc1OC	62.7%

Compound	growth
COC(=O)C(C(C[N+](=O)[O-])c1ccccc1)=P(c1ccccc1)(c1ccccc1)c1ccccc1 (stereo not drawn)	99.2%
O=S(=O)(NCCCNc1nccc(-c2c(-c3ccc(F)cc3)nc3sccn23)n1)c1ccc2ccccc2c1	85.3%
CC(=O)N1N=C(c2ccc(Cl)cc2)CC1c1sc(Cl)nc1Cl (stereo not drawn)	104%
O=c1[nH]c2ccc(Cl)cc2c2ccccc12	80.1%
COc1ccc(NC2=NC(C)(CO)CS2)cc1 (stereo not drawn)	89.7%
N#Cc1ncc(Br)c(NC2CCCCCC2)n1	99.5%
O=C(Nc1cccc(-n2cc(-c3ccncc3)c(-c3cc(O)cc(Cl)c3)n2)c1)Nc1ccc(Cl)c(C(F)(F)F)c1	32.6%
Nc1ncn(C2OC(CO)C(O)C2O)c(=O)n1 (stereo not drawn)	-24.4% (active)
O=C(Nc1nc(-c2ccccc2Cl)cs1)c1cc(-c2ccc(Cl)cc2)nc2ccc(Cl)cc12	-5.27% (active)
Nc1c(C(=O)Nc2cccc(F)c2)sc2nc3c(cc12)C(=O)CCC3	-17.4% (active)
COc1ccc(-c2cc(/C=C3\C(=O)Nc4ccc(Cl)cc43)[nH]n2)cc1OC	82.2%
O=C1CC[C@@H]2CCCC[C@@H]2C1	102%
COc1ccc2c(c1)O/C(=C\c1ccc([N+](=O)[O-])s1)C2=O	34.5%
Nc1nc(N)c2c(ccc3nccc32)[nH]1	57.9%
Nc1cc2c(cc1Cl)-c1ccc([N+](=O)[O-])cc1/C2=N\O	75.9%
COc1cc(-c2cc(/C=C/C(=O)c3ccc4c(c3)OCO4)[nH]n2)cc(OC)c1OC	3.66% (active)
COc1ccc(Cl)cc1C(=O)Nc1nc2ccc(Cl)cc2s1	86.4%
Cc1cc2c(C)c3cc(C)c(N)cc3nc2cc1N	19.4%
O=c1oc2cc(OS(=O)(=O)c3ccccc3)ccc2c2c1CCCCC2	48.3%
